# Test results taken from PubChem BioAssay (EPA / NIEHS).
# Where “and” joins values, the source holds several entries; their conditions need not be identical. Identical values can stand only once. Records with an inconclusive call do not appear. Some compounds were tested as several samples or in several runs, with calls that do not always agree. Calls of active or inactive are those of the source. How the source made its calls, unless noted: active means hit-call score of the fitted dose curve at least 0.9, where 1 is the maximum; inactive means score below 0.9.
# Legend:
# [1] = target: Estrogen-related receptor gamma (Homo sapiens) (UniProt P62508); assay: ATG_ERRg_TRANS: Attagene TRANS-FACTORIAL HepG2 Assay for human Estrogen-Related Receptor gamma (ERRg) (AID 2282977; active means hit-call score of the fitted dose curve at least 0.9, where 1 is the maximum;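 further: hits increase reporter signal over DMSO so potencies reflect activators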); conditions: HepG2 Attagene TRANS reporter, ERRg transactivation
# Sequence of Estrogen-related receptor gamma (Homo sapiens) (P62508 whole entry, looked up, the tested form may be a part): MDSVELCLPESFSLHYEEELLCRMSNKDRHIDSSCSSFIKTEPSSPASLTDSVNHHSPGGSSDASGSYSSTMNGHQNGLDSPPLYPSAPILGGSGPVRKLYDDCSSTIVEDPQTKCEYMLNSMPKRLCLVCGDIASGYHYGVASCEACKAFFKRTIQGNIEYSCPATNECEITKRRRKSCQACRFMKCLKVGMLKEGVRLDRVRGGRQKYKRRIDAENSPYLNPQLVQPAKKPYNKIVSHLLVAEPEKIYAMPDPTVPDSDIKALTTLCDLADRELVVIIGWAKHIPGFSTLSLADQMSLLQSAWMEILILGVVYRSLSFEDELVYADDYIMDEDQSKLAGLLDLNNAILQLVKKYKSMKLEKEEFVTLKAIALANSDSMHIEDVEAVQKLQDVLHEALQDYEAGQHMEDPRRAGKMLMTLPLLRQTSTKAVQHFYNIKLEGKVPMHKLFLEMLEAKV
# In short: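 Exogenous NR-Gal4 chimera activity was assessed in HepG2 cells bearing transfected GAL4-UAS reporters. After 24 h dosing, total RNA underwent RT-PCR, fluorescent primer extension and HpaI digestion before capillary electrophoresis, with gain of signal scored against DMSO.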
# [2] = target: Glucocorticoid receptor (Homo sapiens) (UniProt P04150); assay: ATG_GR_TRANS: Attagene TRANS-FACTORIAL HepG2 Assay for human Glucocorticoid Receptor (GR) (AID 2282978; active means hit-call score of the fitted dose curve at least 0.9, where 1 is the maximum;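 further: activators score as hits since higher reporter transcript over DMSO is fitted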); conditions: HepG2 Attagene TRANS GR reporter, mRNA transcription
# Sequence of Glucocorticoid receptor (Homo sapiens) (P04150 whole entry, looked up, the tested form may be a part): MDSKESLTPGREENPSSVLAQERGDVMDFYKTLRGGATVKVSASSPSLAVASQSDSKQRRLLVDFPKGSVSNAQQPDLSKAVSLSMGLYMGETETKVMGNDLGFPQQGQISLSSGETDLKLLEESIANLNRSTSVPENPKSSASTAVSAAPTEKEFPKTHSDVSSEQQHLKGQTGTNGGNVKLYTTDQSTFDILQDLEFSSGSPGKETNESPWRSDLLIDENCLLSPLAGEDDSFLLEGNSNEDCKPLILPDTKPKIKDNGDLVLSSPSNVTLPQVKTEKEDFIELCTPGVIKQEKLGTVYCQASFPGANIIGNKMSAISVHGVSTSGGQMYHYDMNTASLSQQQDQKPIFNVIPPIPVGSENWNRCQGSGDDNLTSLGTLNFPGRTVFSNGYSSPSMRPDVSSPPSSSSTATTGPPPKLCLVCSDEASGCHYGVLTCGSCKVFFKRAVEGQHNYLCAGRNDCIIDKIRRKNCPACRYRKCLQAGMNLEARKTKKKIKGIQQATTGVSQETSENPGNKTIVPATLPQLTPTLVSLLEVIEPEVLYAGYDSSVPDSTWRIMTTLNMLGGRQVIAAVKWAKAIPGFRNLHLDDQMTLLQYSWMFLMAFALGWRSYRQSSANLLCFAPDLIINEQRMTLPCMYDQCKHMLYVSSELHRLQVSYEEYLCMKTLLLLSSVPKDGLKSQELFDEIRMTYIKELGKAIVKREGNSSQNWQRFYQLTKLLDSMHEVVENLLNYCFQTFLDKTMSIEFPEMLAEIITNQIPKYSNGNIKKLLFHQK
# In short: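 HepG2 cells transiently transfected with multiplexed reporter units in which chimeric NR-GAL4 proteins drive GAL4-UAS reporters; 24 h compound exposure. Reporter mRNA measured by RT-PCR, 6-FAM labelling, HpaI digestion and capillary electrophoresis; gain-of-signal fitted versus DMSO.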
# [3] = target: Oxysterols receptor LXR-alpha (Homo sapiens) (UniProt Q13133); assay: ATG_LXRa_TRANS: Attagene TRANS-FACTORIAL HepG2 Assay for human Liver X Receptor alpha (LXRa) (AID 2282980; active means hit-call score of the fitted dose curve at least 0.9, where 1 is the maximum); conditions: HepG2 Attagene TRANS reporter, LXRa transactivation
# Sequence of Oxysterols receptor LXR-alpha (Homo sapiens) (Q13133 whole entry, looked up, the tested form may be a part): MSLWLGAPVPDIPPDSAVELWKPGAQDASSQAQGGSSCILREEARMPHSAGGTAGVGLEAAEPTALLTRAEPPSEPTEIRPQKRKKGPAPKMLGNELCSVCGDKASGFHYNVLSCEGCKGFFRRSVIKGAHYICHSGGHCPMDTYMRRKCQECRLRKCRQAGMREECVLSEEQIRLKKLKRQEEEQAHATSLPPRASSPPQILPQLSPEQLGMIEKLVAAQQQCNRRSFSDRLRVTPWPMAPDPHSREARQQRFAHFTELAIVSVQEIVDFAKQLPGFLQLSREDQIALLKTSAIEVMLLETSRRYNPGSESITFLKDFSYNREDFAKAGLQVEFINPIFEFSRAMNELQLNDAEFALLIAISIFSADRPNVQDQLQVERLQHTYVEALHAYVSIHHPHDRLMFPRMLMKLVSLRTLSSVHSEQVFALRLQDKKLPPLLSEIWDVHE
# In short: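 Chemical-induced reporter mRNA measured by RT-PCR with fluorescent labelling and capillary electrophoresis after 24 h dosing of transiently transfected HepG2 cells expressing exogenous NR-Gal4 chimeras; increases scored against DMSO baseline.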
# [4] = target: Oxysterols receptor LXR-beta (Homo sapiens) (UniProt P55055); assay: ATG_LXRb_TRANS: Attagene TRANS-FACTORIAL HepG2 Assay for human Liver X Receptor beta (LXRb) (AID 2282981; active means hit-call score of the fitted dose curve at least 0.9, where 1 is the maximum); conditions: HepG2 Attagene TRANS GAL4-LXRb reporter, mRNA
# In short: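 After 24 h of chemical treatment, transfected HepG2 cells yield total RNA; reporter cDNA is PCR-amplified, FAM-labelled, HpaI-cut and run on capillary electrophoresis. Signal reflects chimeric LXRb-Gal4 activity on GAL4-UAS reporters.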
# [5] = target: Hepatocyte nuclear factor 4-alpha (Homo sapiens) (UniProt P41235); assay: ATG_HNF4a_TRANS: Attagene TRANS-FACTORIAL HepG2 Assay for human Hepatocyte Nuclear Factor 4 alpha (HNF4a) (AID 2282982; active means hit-call score of the fitted dose curve at least 0.9, where 1 is the maximum); conditions: HepG2 HNF4a transactivation reporter, mRNA readout
# Sequence of Hepatocyte nuclear factor 4-alpha (Homo sapiens) (P41235 whole entry, looked up): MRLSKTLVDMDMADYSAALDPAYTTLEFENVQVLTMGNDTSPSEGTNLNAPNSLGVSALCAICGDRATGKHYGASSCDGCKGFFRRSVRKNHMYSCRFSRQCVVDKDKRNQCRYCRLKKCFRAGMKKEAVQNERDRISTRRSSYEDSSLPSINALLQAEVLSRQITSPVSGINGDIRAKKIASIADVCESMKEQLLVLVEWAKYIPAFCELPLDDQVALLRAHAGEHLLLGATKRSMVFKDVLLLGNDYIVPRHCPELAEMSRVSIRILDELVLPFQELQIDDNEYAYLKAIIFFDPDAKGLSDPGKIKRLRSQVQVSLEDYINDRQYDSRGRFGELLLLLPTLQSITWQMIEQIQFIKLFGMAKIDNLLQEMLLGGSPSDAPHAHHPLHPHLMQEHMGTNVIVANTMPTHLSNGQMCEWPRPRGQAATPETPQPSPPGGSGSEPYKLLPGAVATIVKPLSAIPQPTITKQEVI
# In short: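 Multiplexed reporter assay: transfected HepG2, 24 h exposure, total RNA → oligo(dT) RT → PCR → 6-FAM extension → HpaI digest → CE fluorescence. DMSO = negative control.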
# [6] = ATG_M_06_TRANS: Attagene TRANS-FACTORIAL HepG2 Assay for M06 Transcription Factor (Internal Marker) (AID 2282983; active means hit-call score of the fitted dose curve at least 0.9, where 1 is the maximum;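 further: reporter transcript level by RT-PCR then capillary electrophoresis fluorescence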); conditions: HepG2 Attagene TRANS M06 internal marker reporter
# In short: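 Background-control reporter readout: after 24 h chemical exposure of transiently transfected HepG2 (GAL4-UAS reporter units), mRNA quantified by RT-PCR with fluorescent labeling and capillary electrophoresis. Gain-of-signal fitting against DMSO baseline.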
# [7] = ATG_M_32_TRANS: Attagene TRANS-FACTORIAL HepG2 Assay for M32 Transcription Factor (Internal Marker) (AID 2282984; active means hit-call score of the fitted dose curve at least 0.9, where 1 is the maximum;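 further: transcript level of a background control reporter unit measured by RT-PCR and capillary electrophoresis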); conditions: HepG2 Attagene TRANS M32 internal marker reporter
# In short: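 Cell-based TRANS-format assay in HepG2: exogenous chimeric GAL4 reporter units transiently expressed, compounds applied 24 h. Reporter mRNA detected by RT-PCR plus capillary electrophoresis; this readout is an internal background marker.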
# [8] = target: Nuclear receptor subfamily 4 group A member 2 (Homo sapiens) (UniProt P43354); assay: ATG_NURR1_TRANS: Attagene TRANS-FACTORIAL HepG2 Assay for human Nuclear Receptor Related Protein 1 (NURR1) (AID 2282985; active means hit-call score of the fitted dose curve at least 0.9, where 1 is the maximum); conditions: HepG2 Attagene TRANS reporter, mRNA readout
# Sequence of Nuclear receptor subfamily 4 group A member 2 (Homo sapiens) (P43354 whole entry, looked up, the tested form may be a part): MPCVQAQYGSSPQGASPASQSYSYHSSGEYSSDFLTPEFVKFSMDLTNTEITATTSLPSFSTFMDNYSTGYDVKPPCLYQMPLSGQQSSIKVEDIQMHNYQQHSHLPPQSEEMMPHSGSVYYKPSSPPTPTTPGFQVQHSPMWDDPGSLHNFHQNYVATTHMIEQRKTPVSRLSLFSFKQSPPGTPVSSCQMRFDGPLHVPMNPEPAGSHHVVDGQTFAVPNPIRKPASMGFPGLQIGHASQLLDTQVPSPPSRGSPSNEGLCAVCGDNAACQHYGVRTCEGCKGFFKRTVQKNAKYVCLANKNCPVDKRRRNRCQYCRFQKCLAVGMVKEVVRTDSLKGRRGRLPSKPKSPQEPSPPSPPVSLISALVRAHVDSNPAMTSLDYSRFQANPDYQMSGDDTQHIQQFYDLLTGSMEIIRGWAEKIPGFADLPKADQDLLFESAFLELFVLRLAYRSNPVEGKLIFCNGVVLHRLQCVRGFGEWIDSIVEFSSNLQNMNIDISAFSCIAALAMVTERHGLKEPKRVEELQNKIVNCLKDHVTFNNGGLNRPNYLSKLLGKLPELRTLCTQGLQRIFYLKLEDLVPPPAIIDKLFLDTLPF
# In short: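 Measures transcriptional activation by an exogenous NR-Gal4 chimera in transfected HepG2 liver cells. After 24 h, reporter RNA is reverse-transcribed, amplified and resolved by capillary electrophoresis; DMSO defines baseline.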
# [9] = target: Transcriptional activator Myb (Homo sapiens) (UniProt P10242); assay: ATG_Myb_CIS: Attagene CIS-FACTORIAL HepG2 Assay for human Myeloblastosis (Myb) Proto-Oncogene Transcription Factor (AID 2282986); conditions: HepG2 Attagene CIS-FACTORIAL Myb reporter transcription; actives raise or lower the signal
# Sequence of Transcriptional activator Myb (Homo sapiens) (P10242 whole entry, looked up): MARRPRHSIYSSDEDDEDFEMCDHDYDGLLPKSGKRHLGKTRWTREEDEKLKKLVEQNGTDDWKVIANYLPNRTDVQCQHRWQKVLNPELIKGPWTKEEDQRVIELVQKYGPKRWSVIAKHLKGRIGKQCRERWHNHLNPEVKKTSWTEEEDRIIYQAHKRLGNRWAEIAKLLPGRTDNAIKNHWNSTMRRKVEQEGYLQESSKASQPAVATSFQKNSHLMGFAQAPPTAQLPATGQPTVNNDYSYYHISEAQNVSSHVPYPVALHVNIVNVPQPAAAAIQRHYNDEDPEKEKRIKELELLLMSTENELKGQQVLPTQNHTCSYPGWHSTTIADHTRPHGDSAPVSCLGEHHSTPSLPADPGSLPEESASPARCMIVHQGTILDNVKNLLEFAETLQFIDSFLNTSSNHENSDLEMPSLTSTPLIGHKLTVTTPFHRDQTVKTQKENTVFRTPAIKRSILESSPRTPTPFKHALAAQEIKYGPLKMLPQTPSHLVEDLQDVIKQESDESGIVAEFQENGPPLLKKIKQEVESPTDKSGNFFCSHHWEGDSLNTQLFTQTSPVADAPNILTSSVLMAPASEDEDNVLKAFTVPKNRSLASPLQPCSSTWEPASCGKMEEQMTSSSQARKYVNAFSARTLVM
# In short: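 HepG2 cells were transiently transfected with cis-regulated multiple reporter transcription units reflecting endogenous Myb activity, then exposed to compound for 24 hours. Reporter mRNA was measured by RT-PCR with capillary electrophoresis; bidirectional fitting versus DMSO baseline.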
# [10] = target: Nuclear respiratory factor 1 (Homo sapiens) (UniProt Q16656); assay: ATG_NRF1_CIS: Attagene CIS-FACTORIAL HepG2 Assay for human Nuclear Respiratory Factor 1 (NRF1) Orphan Gene (AID 2282987); conditions: HepG2 NRF1 cis-element reporter, Attagene multiplex; actives raise or lower the signal
# Sequence of Nuclear respiratory factor 1 (Homo sapiens) (Q16656 whole entry, looked up): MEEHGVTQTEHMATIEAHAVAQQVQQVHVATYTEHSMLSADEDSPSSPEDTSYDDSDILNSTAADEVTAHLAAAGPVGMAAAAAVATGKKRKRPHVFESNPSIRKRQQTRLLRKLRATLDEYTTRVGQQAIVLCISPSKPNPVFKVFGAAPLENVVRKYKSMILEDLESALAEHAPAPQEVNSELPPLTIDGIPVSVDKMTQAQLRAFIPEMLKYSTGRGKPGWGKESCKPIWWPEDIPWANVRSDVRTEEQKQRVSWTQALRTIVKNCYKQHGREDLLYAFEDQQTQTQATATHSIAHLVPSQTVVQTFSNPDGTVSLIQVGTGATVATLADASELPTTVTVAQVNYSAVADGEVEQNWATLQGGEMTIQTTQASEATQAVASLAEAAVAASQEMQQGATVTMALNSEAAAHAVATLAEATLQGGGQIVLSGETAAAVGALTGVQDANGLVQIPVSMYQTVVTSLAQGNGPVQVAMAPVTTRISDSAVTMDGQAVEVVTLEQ
# In short: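 HepG2 cells transiently transfected with multiple reporter transcription units under cis-regulatory promoter control, so endogenous transcription-factor activity is read. After 24 h compound exposure, reporter mRNA quantified by RT-PCR, fluorescent labelling, HpaI digestion and capillary electrophoresis; bidirectional fitting versus DMSO.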
# [11] = ATG_NFI_CIS: Attagene CIS-FACTORIAL HepG2 Assay for human Nuclear Factor I (NFI) (AID 2282989); conditions: HepG2 cis-regulatory reporter, NFI response element transcription; actives raise or lower the signal
# In short: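 Multiplexed cis-reporter system in human HepG2 cells reports native TF activity as reporter mRNA induction 24 h post-dose. Fragments labelled with 6-FAM, HpaI-digested and resolved by capillary electrophoresis; activity fitted both directions versus DMSO.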
# [12] = target: Myc proto-oncogene protein (Homo sapiens) (UniProt P01106); assay: ATG_Myc_CIS: Attagene CIS-FACTORIAL HepG2 Assay for human Myelocytomatosis (Myc) Proto-Oncogene Transcription Factor (AID 2282990); conditions: HepG2, Attagene cis-reporter transcription factor activity; actives raise or lower the signal
# In short: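 After 24 h chemical treatment of HepG2 cells carrying multiplexed cis-regulated reporter constructs, reporter transcripts quantified by RT-PCR and capillary electrophoresis of fluorescent fragments. Gain or loss fitted against DMSO baseline.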
# [13] = ATG_NF_kB_CIS: Attagene CIS-FACTORIAL HepG2 Assay for human Nuclear Factor Kappa B (NF-kB) (AID 2282991); conditions: HepG2 Attagene cis-factorial NF-kB reporter mRNA; actives raise or lower the signal
# In short: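 HepG2 cells transiently transfected with multiplexed cis-element reporter units measuring endogenous transcription factor activity; reporter mRNA read 24 h after dosing by RT-PCR, fluorescent labelling, HpaI digestion and capillary electrophoresis. Bidirectional fit against DMSO baseline.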
# [14] = target: Cellular tumor antigen p53 (Homo sapiens) (UniProt P04637); assay: ATG_p53_CIS: Attagene CIS-FACTORIAL HepG2 Assay for human p53 Transcription Factor (AID 2282994); conditions: HepG2 p53 cis-element reporter, Attagene mRNA; actives raise or lower the signal
# Sequence of Cellular tumor antigen p53 (Homo sapiens) (P04637 whole entry, looked up, the tested form may be a part): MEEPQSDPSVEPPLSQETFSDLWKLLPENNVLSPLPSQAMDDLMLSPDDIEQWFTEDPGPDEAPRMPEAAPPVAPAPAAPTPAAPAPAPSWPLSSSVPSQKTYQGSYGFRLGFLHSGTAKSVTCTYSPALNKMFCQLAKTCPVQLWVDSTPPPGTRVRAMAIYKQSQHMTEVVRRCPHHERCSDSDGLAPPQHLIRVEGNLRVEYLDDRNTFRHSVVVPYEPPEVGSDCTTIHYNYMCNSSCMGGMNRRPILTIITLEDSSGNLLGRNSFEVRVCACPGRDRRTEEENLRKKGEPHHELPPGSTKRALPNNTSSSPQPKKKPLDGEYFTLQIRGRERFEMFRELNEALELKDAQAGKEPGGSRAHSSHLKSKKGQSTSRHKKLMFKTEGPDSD
# In short: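 Steps: transfect HepG2 with multiplexed cis reporter constructs; dose chemicals 24 h; extract RNA, reverse-transcribe, PCR-amplify reporter sequences; FAM-label, HpaI-digest, resolve fragments by CE. Activity fitted both directions relative to DMSO.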
# [15] = BSK_3C_TissueFactor: BioMAP Diversity Plus: 3C Assay for Tissue Factor Biomarker Activity (AID 2282997); conditions: BioMAP 3C HUVEC, tissue factor biomarker readout; actives raise or lower the signal
# In short: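 Tissue factor on primary human umbilical vein endothelium was read by ELISA 24 h after dosing, gain or loss relative to DMSO. Cytotoxicity ran alongside via SRB (0.1%, TCA-fixed, 560 nm).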
# [16] = BSK_3C_uPAR: BioMAP Diversity Plus: 3C Assay for Urokinase-type plasminogen activator receptor (uPAR) Biomarker Activity (AID 2282998); conditions: BioMAP 3C HUVEC, uPAR biomarker ELISA; actives raise or lower the signal
# In short: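 Values derive from bidirectional curve fitting relative to DMSO, which served as baseline of activity. uPAR was measured by ELISA in human umbilical vein endothelial primary cultures 24 h after compound addition.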
# [17] = BSK_3C_VCAM1: BioMAP Diversity Plus: 3C Assay for Vascular cell adhesion molecule 1 (VCAM1) Biomarker Activity (AID 2282999); conditions: BioMAP 3C HUVEC, VCAM1 ELISA, cytokine-stimulated; actives raise or lower the signal
# In short: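 Activity fitted in both directions relative to DMSO, with ELISA measurement of the surface marker on primary HUVEC (3C) at 24 h post-treatment; parallel SRB staining (0.1% SRB, TCA-fixed, 560 nm) flagged overt cytotoxicity.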
# [18] = target: Bile acid receptor (Homo sapiens) (UniProt Q96RI1); assay: ATG_FXR_TRANS: Attagene TRANS-FACTORIAL HepG2 Assay for Farnesoid X Receptor (FXR) (AID 2282979; active means hit-call score of the fitted dose curve at least 0.9, where 1 is the maximum;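 further: hits raise reporter mRNA above DMSO so AC50 marks FXR activation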); conditions: HepG2 Attagene TRANS FXR-GAL4 reporter transcription
# Sequence of Bile acid receptor (Homo sapiens) (Q96RI1 whole entry, looked up, the tested form may be a part): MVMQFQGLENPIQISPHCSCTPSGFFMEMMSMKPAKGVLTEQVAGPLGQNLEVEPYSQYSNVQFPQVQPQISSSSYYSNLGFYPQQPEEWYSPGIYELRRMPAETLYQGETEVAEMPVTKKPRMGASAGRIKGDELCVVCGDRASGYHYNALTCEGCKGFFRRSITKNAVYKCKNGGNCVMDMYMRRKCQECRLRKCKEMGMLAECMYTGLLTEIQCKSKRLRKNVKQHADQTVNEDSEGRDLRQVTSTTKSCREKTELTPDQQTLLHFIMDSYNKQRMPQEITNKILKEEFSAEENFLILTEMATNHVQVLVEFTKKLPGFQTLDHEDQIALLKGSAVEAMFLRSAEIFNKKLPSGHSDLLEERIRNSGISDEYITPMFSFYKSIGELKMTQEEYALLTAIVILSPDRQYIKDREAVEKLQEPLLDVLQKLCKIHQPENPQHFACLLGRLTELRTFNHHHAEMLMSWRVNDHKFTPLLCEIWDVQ
# In short: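 Reporter transcripts from transfected HepG2 cells were measured 24 h after dosing, using RT-PCR with capillary electrophoresis of 6-FAM-labelled fragments. The read-out reflects activity of exogenous FXR-Gal4 chimera on GAL4-UAS units, with induction relative to DMSO.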
# [19] = ATG_Oct_MLP_CIS: Attagene CIS-FACTORIAL HepG2 Assay for human Octamer-Binding Transcription Factor (Oct) (AID 2282993); conditions: HepG2 Attagene cis-factorial Oct reporter, mRNA; actives raise or lower the signal
# In short: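 After 24 h compound exposure, transfected HepG2 cells were lysed for total RNA; reporter-specific cDNA was PCR-amplified, fluorescently labelled and sized by capillary electrophoresis. Bidirectional curve fitting used DMSO as baseline.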
# [20] = ATG_NRF2_ARE_CIS: Attagene CIS-FACTORIAL HepG2 Assay for human Nuclear Factor Erythroid 2 Related Factor 2 (NFR2) response to Antioxidant Response Elements (ARE) (AID 2282992); conditions: HepG2 Attagene ARE/NRF2 reporter, transcription factor activity; actives raise or lower the signal
# In short: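 Endogenous transcription factor activity in human liver HepG2 cells is tracked via a cis-element-driven reporter within a multiplexed set. mRNA induction is read by RT-PCR and capillary electrophoresis after 24 h, with DMSO as baseline.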
smiles,measurement,setting,value
O=C(O)C(F)(F)C(F)(F)C(F)(F)C(F)(F)C(F)(F)C(F)(F)C(F)(F)C(F)(F)C(F)(F)F,outcome,[1],inactive
same,outcome,[2],inactive
same,outcome,[3],inactive
same,outcome,[4],inactive
same,outcome,[5],inactive
same,outcome,[6],inactive
same,outcome,[7],inactive
same,AC50,[8],12.9 µM (active)
same,outcome,[8],inactive
same,outcome,[9],inactive
same,outcome,[10],inactive
same,outcome,[11],inactive
same,outcome,[12],inactive
same,outcome,[13],inactive
same,AC50,[14],46.9 µM (active) and 69.4 µM (active)
same,outcome,[14],inactive
same,AC50,[15],51.8 µM (active) and 50.7 µM (active)
same,outcome,[15],inactive
same,AC50,[16],46.2 µM (active) and 51.4 µM (active)
same,outcome,[16],inactive
same,AC50,[17],56.8 µM (active) and 53.1 µM (active)
same,outcome,[17],inactive
Oc1c(Cl)c(Cl)c(Cl)c(Cl)c1Cl,outcome,[2],inactive
same,outcome,[18],inactive
same,outcome,[3],inactive
same,outcome,[4],inactive
same,outcome,[5],inactive
same,outcome,[6],inactive
same,outcome,[7],inactive
same,outcome,[8],inactive
same,outcome,[9],inactive
same,AC50,[10],12.5 µM (active) and 25.7 µM (active)
same,outcome,[10],inactive
same,AC50,[11],27.4 µM (active) and 51 µM (active)
same,outcome,[11],inactive
same,AC50,[12],50 µM (active) and 91.9 µM (active)
same,outcome,[12],inactive
same,AC50,[13],9.11 µM (active)
same,outcome,[13],inactive
same,AC50,[19],31.1 µM (active) and 11.4 µM (active) and 73.1 µM (active)
same,AC50,[14],51 µM (active)
same,outcome,[14],inactive
same,AC50,[15],26.9 µM (active)
same,outcome,[15],inactive
same,AC50,[16],13.5 µM (active) and 10.7 µM (active)
same,AC50,[17],10.2 µM (active) and 32.3 µM (active)
CCOC(=O)C(O)(c1ccc(Cl)cc1)c1ccc(Cl)cc1,outcome,[2],inactive
same,outcome,[3],inactive
same,outcome,[6],inactive
same,outcome,[7],inactive
same,outcome,[9],inactive
same,outcome,[10],inactive
same,outcome,[11],inactive
same,outcome,[12],inactive
same,outcome,[13],inactive
same,outcome,[20],inactive
same,outcome,[19],inactive
same,outcome,[14],inactive
same,AC50,[15],33.5 µM (active)
same,AC50,[16],31.7 µM (active)
same,AC50,[17],34.7 µM (active)
